Assay [1] in a line: optical density shifts of acrAB sulA E. coli – strain DRC41, OD650, 48 h, E. coli filamentation inducer project, primary screen (AID 1152).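 Further: E. coli MC1000 strain DRC41 lacking acrAB efflux pump and sulA.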 The following applies: higher = more signal, called active from +8 up or from −8 down.
The nature of assay [2]: probe aLefty1 binding on compound microarray – biochemical, small-molecule microarray, 635/667 nm fluorescence, primary screen (AID 1153).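 Further: score merges spot fluorescence with signal-to-noise ratio from the scanned slide images.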 The following applies: higher = more signal.
Assay [3] is described as follows: plasmodial surface anion channel blockers, osmotic lysis – cell-based, P. falciparum Indochina, OD700, 1 h, primary screen (AID 1154). The settings on record: P. falciparum Indochina infected RBC osmotic lysis, higher = more signal, called active from +8 up or from −8 down.
The nature of assay [4]: plasmodial surface anion channel blockers, osmotic lysis – cell-based, P. falciparum Indochina, OD700, 2 h, primary screen (AID 1155).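 Further: lysis reports solute entry through the parasite surface anion channel PSAC.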 The settings on record: P. falciparum Indochina infected erythrocytes, higher = more signal, called active from +8 up or from −8 down.
Assay [5] in a line: changes in parasitized red cell lysis, either direction – P. falciparum Indochina, OD700, 3 h, PSAC antagonist project, primary screen (AID 1156). The settings on record: P. falciparum-infected erythrocytes, osmotic lysis, higher = more signal, called active from +8 up or from −8 down.
Assay [6] can be described thus: plasmodial surface anion channel blockers, osmotic lysis – cell-based, P. falciparum Indochina, OD700, 18 h, primary screen (AID 1157). The settings on record: P. falciparum Indochina infected erythrocytes, osmotic lysis OD700, 18 h; higher = more signal, called active from +8 up or from −8 down.
Assay [7] in a line: S6 kinase pathway phospho-S6 level changes – cell-based, A549, cytoblot, luminescence, serum-stimulated, primary screen (AID 1158).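 Further: serum-stimulated A549 lung adenocarcinoma cells; signal is phosphorylated S6 detected by cytoblot immunostaining with HRP secondary.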 The settings on record: 5 h, higher = more signal.
Assay [8] deals with NADPH oxidase 2 (Homo sapiens) (UniProt P04839). The assay is described as follows: compounds shifting NOX2 Amplex Red fluorescence – cell-based, HEK293-NOX2, PMA-stimulated, NOX inhibitor project, primary screen (AID 1159). Further: test concentration not given here. The following applies: 45 min, higher = more signal, called active from +8 up or from −8 down.
Chain of NADPH oxidase 2 (Homo sapiens) (P04839 whole entry, looked up): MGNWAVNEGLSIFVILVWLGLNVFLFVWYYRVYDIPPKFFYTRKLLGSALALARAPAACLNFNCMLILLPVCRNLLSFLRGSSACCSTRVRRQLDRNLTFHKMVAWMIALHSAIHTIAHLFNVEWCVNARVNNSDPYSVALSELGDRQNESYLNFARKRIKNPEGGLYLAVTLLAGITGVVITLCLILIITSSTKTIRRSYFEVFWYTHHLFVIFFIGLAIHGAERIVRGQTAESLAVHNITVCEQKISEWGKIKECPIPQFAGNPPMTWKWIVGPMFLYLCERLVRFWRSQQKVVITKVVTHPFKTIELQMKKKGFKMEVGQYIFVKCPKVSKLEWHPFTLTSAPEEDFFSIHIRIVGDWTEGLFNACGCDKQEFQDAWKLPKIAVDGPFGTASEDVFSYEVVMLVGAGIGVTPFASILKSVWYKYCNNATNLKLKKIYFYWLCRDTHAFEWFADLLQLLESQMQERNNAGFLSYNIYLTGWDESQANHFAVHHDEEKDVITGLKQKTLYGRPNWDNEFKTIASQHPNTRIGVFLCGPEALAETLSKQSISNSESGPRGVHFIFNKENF
In assay [9] the target is NADPH oxidase 4 (Homo sapiens) (UniProt Q9NPH5). The assay is described as follows: compounds shifting NOX4 Amplex Red fluorescence – cell-based, HEK293-NOX4, tetracycline-induced, NOX inhibitor project, primary screen (AID 1160). The settings on record: HEK293-NOX4, Amplex Red H2O2 fluorescence, 45 min; higher = more signal, called active from +8 up or from −8 down.
Chain of NADPH oxidase 4 (Homo sapiens) (Q9NPH5 whole entry, looked up): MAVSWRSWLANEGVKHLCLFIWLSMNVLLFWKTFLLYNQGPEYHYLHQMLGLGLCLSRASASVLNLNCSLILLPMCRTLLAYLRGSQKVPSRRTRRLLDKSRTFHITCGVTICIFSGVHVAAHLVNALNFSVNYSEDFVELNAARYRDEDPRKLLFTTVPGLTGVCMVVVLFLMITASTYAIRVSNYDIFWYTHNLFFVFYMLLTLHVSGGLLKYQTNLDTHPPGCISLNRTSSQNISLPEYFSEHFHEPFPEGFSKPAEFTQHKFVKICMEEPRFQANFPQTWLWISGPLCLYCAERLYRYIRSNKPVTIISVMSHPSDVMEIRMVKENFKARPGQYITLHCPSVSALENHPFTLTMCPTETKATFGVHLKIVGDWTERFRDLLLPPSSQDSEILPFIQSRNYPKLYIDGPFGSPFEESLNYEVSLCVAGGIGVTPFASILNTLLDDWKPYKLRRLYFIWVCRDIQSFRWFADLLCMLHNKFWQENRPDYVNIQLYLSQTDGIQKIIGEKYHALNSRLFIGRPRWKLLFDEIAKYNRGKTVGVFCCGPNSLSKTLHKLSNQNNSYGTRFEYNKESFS
Assay [10] deals with NADPH oxidase 5 (Homo sapiens) (UniProt Q96PH1). Description: compounds shifting NOX5 Amplex Red fluorescence – cell-based, HEK293-NOX5, NOX inhibitor project, primary screen (AID 1161). The following applies: HEK293-NOX5, ionomycin, 45 min, higher = more signal.
Chain of NADPH oxidase 5 (Homo sapiens) (Q96PH1 whole entry, looked up): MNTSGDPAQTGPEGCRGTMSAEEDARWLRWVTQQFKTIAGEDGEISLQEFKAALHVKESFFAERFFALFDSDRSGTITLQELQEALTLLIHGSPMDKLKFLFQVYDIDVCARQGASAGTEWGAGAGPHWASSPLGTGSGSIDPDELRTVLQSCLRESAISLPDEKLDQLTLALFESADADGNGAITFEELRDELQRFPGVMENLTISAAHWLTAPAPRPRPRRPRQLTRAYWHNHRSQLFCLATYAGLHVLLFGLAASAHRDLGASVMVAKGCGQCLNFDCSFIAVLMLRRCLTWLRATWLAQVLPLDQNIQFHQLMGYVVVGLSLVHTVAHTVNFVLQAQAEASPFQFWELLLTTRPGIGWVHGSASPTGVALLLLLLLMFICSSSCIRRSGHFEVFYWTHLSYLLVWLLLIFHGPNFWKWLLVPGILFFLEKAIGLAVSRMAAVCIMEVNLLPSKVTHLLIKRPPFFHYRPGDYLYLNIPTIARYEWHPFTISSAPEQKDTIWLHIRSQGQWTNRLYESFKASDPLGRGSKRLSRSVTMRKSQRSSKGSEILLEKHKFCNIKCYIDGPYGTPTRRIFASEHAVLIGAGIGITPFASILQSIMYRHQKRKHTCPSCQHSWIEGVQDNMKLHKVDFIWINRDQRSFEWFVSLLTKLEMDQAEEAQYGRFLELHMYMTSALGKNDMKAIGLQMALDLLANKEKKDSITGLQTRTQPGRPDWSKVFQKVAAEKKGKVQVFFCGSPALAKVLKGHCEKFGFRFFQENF
Assay [11] is described as follows: compound effects on lung adenocarcinoma cell viability – A549, calcein-AM fluorescence, 48 h, basal, profiling panel (AID 1162). Further: test concentration not given here. The following applies: higher = more signal.
The nature of assay [12]: compound effects on differentiated 3T3-L1 adipocyte viability – cell-based, 3T3-L1 adipocytes, calcein-AM fluorescence, 48 h, basal, profiling panel (AID 1163). Further: test concentration not given here. The following applies: 3T3-L1 adipocytes viability, higher = more signal.
Assay [13] is described as follows: compound effects on hepatocellular carcinoma cell viability – HepG2, calcein-AM fluorescence, 48 h, basal, profiling panel (AID 1164). Further: test concentration not given here. The settings on record: higher = more signal.
Assay [14] in a line: compound effects on multiple myeloma cell viability – MM1S, calcein-AM fluorescence, 48 h, basal, profiling panel (AID 1165).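 Further: viability of MM1S multiple myeloma cells under basal unstimulated conditions; test concentration not given here.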 The following applies: higher = more signal.
A short description of assay [15]: calcein-AM signal in unstimulated myeloma cells – cell-based, calcein-AM fluorescence, 48 h, PK04 Diversity Set, profiling panel (AID 1166).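 Further: cells grown under basal conditions without added stimulus; test concentration not given here.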 The following applies: RPMI8226 myeloma viability, higher = more signal.
The nature of assay [16]: JC-1 mitochondrial signal, unstimulated HepG2 cells – cell-based, JC-1 fluorescence, 24 h, 100 nL compound, profiling panel (AID 1167). Further: test concentration not given here. The following applies: HepG2 mitochondrial potential, higher = more signal.
A short description of assay [17]: JC-1 mitochondrial signal, unstimulated adipocytes – cell-based, JC-1 fluorescence, 3T3-L1 adipocytes, 24 h, 100 nL compound, profiling panel (AID 1168). Further: test concentration not given here. The following applies: JC-1 mitochondrial fluorescence, higher = more signal, called active from +8 up or from −8 down.
The nature of assay [18]: JC-1 mitochondrial signal, unstimulated myeloma cells – cell-based, JC-1 fluorescence, RPMI8226, 24 h, 100 nL compound, profiling panel (AID 1169). Further: test concentration not given here. The following applies: JC-1 mitochondrial potential fluorescence, higher = more signal.
A short description of assay [19]: JC-1 mitochondrial signal, unstimulated MM1S myeloma – cell-based, JC-1 fluorescence, 24 h, 100 nL compound, profiling panel (AID 1170). Further: test concentration not given here. The following applies: MM1S mitochondrial potential, higher = more signal.
Assay [20] in a line: resazurin metabolic signal in A549 cells – cell-based, resazurin fluorescence, 24 h, PK04 Diversity Set, profiling panel (AID 1171). Further: test concentration not given here. The settings on record: A549 viability, higher = more signal, called active from +8 up or from −8 down. On the technique in general: The colour change of resazurin is a common sign of viable cells or microbes.

The structures appear in SMILES notation. Calls of active or inactive are those of the source.

As to `COc1cccc([C@H]2Oc3ccc(OC)cc3C(=NO[C@H](C)c3cn([C@@H]4COC[C@H]4O)nn3)[C@@H]2O)c1`, the z-score in assay [1] is -1.79 (inactive); in [3] it was 0.162 (inactive); in assay [4] it was -1.17 (inactive); in [5], 1.91 (inactive); in assay [6], -1.69 (inactive); in assay [7], 0.444. Moreover, the z-score was -0.683 (inactive) in assay [8]; -0.721 (inactive) in assay [9]; -3.94 in assay [10]; -1.3 in assay [11]; 0.67 in [12]; -0.428 in assay [13]. Also, the z-score in assay [14] was -0.717; in [15] it was -0.786; in assay [16] it was -0.832; in assay [17], 0.839 (inactive); in [18] it was 0.161; in assay [19], -0.761. Besides, the z-score in assay [20] is -0.481 (inactive). The composite z-score in assay [2] was -0.235.

For `C#CCCCON=C1C[C@@H](O)[C@@H](O)[C@@H]2[C@@H]3C(=O)N([C@@H](C)c4ccccc4)C(=O)[C@@H]3CC[C@H]12`, the z-score was -1.08 (inactive) in [1]; 0.553 (inactive) in assay [3]; -0.645 (inactive) in [4]; -0.318 (inactive) in [5]; -2.13 (inactive) in [6]; -0.235 in assay [7]. Besides, the z-score was -0.599 (inactive) in assay [8]; -1.21 (inactive) in assay [9]; 0.579 in assay [10]; -0.858 in assay [11]; -0.0991 in [12]; -0.106 in [13]. The z-score in assay [14] is 0.348; in assay [15], -1.39; in assay [16], 0.359; in assay [17], 0.114 (inactive); in [18] it was 0.234; in assay [19], -0.53. The z-score in [20] is -0.0314 (inactive). Besides, in assay [2], the composite z-score was determined as 0.75.

For the compound `CCc1cc2c(nc1CC)CCN(CCC(C)=NOC[C@@H](O)[C@H]1O[C@@H]3OC(C)(C)O[C@@H]3[C@H]1O)C2`, the z-score was -1.12 (inactive) in [1]; 0.202 (inactive) in assay [3]; -0.336 (inactive) in [4]; 0.0286 (inactive) in assay [5]; 0.0977 (inactive) in assay [6]; -0.512 in assay [7]. The z-score is 0.336 (inactive) in assay [8]; 0.494 (inactive) in assay [9]; 2.57 in [10]; 0.719 in assay [11]; 0.879 in assay [12]; 1.09 in assay [13]. The z-score is -1.1 in assay [14]; -0.531 in assay [15]; 0.244 in assay [16]; -1.1 (inactive) in assay [17]; 0.527 in assay [18]; -0.162 in [19]. Further, the z-score in assay [20] is -0.0919 (inactive). Also, the composite z-score in assay [2] was -0.179.

In the case of `CC(C)NC(=O)[C@@]1(C)c2ccccc2C(=O)N(Cc2cc(F)cc(C(F)(F)F)c2)[C@H]1c1ccc(CO)cc1`, the z-score in assay [1] is 0.0051 (inactive); in assay [3], 7.03 (inactive); in assay [4], 0.429 (inactive); in assay [5] it was 0.943 (inactive); in assay [6], 0.0608 (inactive); in assay [7], -0.191. Moreover, the z-score is 0.162 (inactive) in [8]; 0.696 (inactive) in assay [9]; -0.117 in [10]; 0.0549 in [11]; -0.866 in [12]; -0.135 in assay [13]. Moreover, the z-score in assay [14] was -0.0517; in assay [15], 0.223; in [16], 0.863; in [17], -0.327 (inactive); in assay [18], 0.102; in assay [19], -0.542. Besides, the z-score in [20] was 0.166 (inactive). For the same compound, in assay [2], the composite z-score is -0.21.

As to `COC(=O)[C@]1(CO)N=C(c2ccc(OCCCO)cc2)O[C@@H]1c1ccccc1N=[N+]=[N-]`, the z-score was 0.248 (inactive) in assay [1]; 18.3 (active) in [3]; 2.32 (inactive) in [4]; 1.49 (inactive) in assay [5]; 0.742 (inactive) in assay [6]; -0.315 in assay [7]. For the same compound, the z-score in assay [8] was -0.502 (inactive); in [9], 0.0857 (inactive); in [10], -0.514; in assay [11] it was -0.0196; in assay [12] it was 0.909; in [13], 0.45. The z-score in assay [14] was 0.512; in assay [15] it was -0.172; in assay [16], -0.177; in assay [17], -0.464 (inactive); in assay [18] it was 0.392; in assay [19], -0.471. The z-score in assay [20] is -0.276 (inactive). The same compound showed a composite z-score in [2] of 0.191.

Source of the values: PubChem BioAssay.
